In PubChem BioAssay (NCI):
The panel holds about 83,000 compounds, 20% with a hit somewhere; the sample as a whole holds those more often.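 Values shown are percent growth following 48 h exposure of cells in 96-well plates to a single concentration of compound; below 10 was considered active.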 A number with no mark means an inactive call. Activity calls are given as the source filed them.

What was measured:
Assay in all cases: NCI-60 one-dose screen, 48 h (100 = growth as untreated, 0 = no growth, -100 = all killed)
Settings in all cases: 10 µM unless noted
[1] = system: DU-145 prostate
[2] = system: K-562 leukemia
[3] = system: MALME-3M melanoma
[4] = system: MDA-MB-231 breast
[5] = system: RXF 393 renal
[6] = system: SF-268 CNS
[7] = system: SF-295 CNS
[8] = system: SF-539 CNS
[9] = system: UACC-257 melanoma
[10] = system: M14 melanoma

| Structure (SMILES) | growth [1] | growth [2] | growth [3] | growth [4] | growth [5] | growth [6] | growth [7] | growth [8] | growth [9] | growth [10] |
| --- | --- | --- | --- | --- | --- | --- | --- | --- | --- | --- |
| Cc1sc2nc(NCCc3cccs3)[nH]c(=O)c2c1C | 94.7% | 82.5% | 98.7% | 92.5% | 78.9% | 95.4% | 82.8% | 91.4% | 72% | 82.9% |
| Clc1ccc(C2=NN(c3ccc(Cl)cc3)C(c3cccc(Nc4ccnc5cc(Cl)ccc45)c3)C2)cc1 (stereo not given) | 96.2% | 75.1% | 87.1% | 84.5% | 82.5% | 84.3% | 88.6% | 96.5% | 76.8% | 84.8% |
| Nc1ccn(C2O[C@H](CO)[C@@H](O)[C@@H]2O)c(=O)n1 (stereo not given in full) | 29.6% | 62.4% | 57.2% | 68.8% | 83.4% | 34% | 50.8% | 72.4% | 54.5% | -15.7% (active) |
| c1ccc(-c2n(Cc3ccc4ccccc4c3)cc[n+]2Cc2ccc3ccccc3c2)cc1 | 4.64% (active) | -36.7% (active) | -67.8% (active) | -82.7% (active) | -84.7% (active) | -58.2% (active) | -51% (active) | -34.7% (active) | -57.1% (active) | -60.5% (active) |
| COc1cccc(-c2nc(-c3ccc(N)cc3)co2)c1 | 102% | 84.5% | 114% | 88.1% | 93.2% | 128% | 92.8% | 110% | 93.1% | 91.1% |
| C[C@@H]1C[C@@H]([C@@H](CC2CC(=O)NC(=O)C2)OC(=O)CC(=O)c2ccccc2)C(=O)[C@@H](C)C1 | 11.8% | 17.7% | -0.912% (active) | 17.5% | -13.7% (active) | 15.6% | 4.68% (active) | 5.1% (active) | -4.59% (active) | 10.9% |
| N#Cc1c(-c2ccccc2)cc(-c2ccccc2)n(CCCCC(=O)O)c1=O | 107% | 80.8% | 87.8% | 91% | 89.7% | 94% | 82.8% | 93.5% | 94.1% | 86.4% |
| NS(=O)(=O)c1cc(C2(O)NC(=O)c3ccccc32)ccc1Cl (stereo not given) | 116% | 111% | 95.4% | 112% | 109% | 109% | 103% | 97.7% | 112% | 104% |
| O=C(c1ccccc1)c1ccc(Oc2ccc([N+](=O)[O-])cc2[N+](=O)[O-])cc1 | 95.9% | 11.9% | 70.2% | 89.5% | 81.1% | 87.8% | 91.2% | 55.3% | 71% | 53.8% |
| O=C(CSc1ncc(-c2ccccc2)n1-c1ccccc1)Nc1ccc(-c2nc3ccccc3s2)cc1 | 68.4% | 70.7% | 17% | 95.4% | 93.2% | 54.3% | 96.4% | 59.8% | 48.8% | 72.8% |
| CC1C(=O)NC2=Nc3ccccc3C(=O)NN21 (stereo not given) | 119% | 101% | 104% | 90.4% | 116% | 113% | 105% | 103% | 114% | 102% |
| COc1cc(/C=C2\SC(N3CCCCC3)=NC2=O)ccc1OCCCCCCOc1ccc(/C=C2\SC(N3CCCCC3)=NC2=O)cc1OC | -7% (active) | 3.85% (active) | 5.59% (active) | 20.9% | -44.3% (active) | -1.61% (active) | 4.37% (active) | -1.19% (active) | -0.986% (active) | 13.1% |
| C/C(=C\CCc1ccoc1)CC/C=C(\C)CCCC1COC(=O)C1 (stereo not given) | 105% | 98.4% | 89.5% | 92.6% | 99.1% | 107% | 99% | 93.4% | 101% | 104% |
| CSc1nc2nc3c(c(-c4ccc(C)cc4)c2c(=O)[nH]1)CN(C)C/C3=C\c1ccc(C)cc1 | 99.4% | 103% | 120% | 86.3% | 109% | 90.9% | 111% | 124% | 79.7% | 104% |
| CN1C(=O)C(C2=NN(C=O)C(c3ccc(F)cc3)C2)C(=O)N(C)C1=O (stereo not given) | 106% | 94.2% | 95.8% | 106% | 95.5% | 96.9% | 99.2% | 102% | 69.3% | 98.5% |
| O=C(/C=C/c1cccc(Nc2ccnc3cc(Cl)ccc23)c1)c1ccc(Cl)cc1 | 59.6% | 14.6% | 62.5% | 60.4% | 71.9% | 69.2% | 40.2% | 62.5% | 61.3% | 54.3% |
| CN1CCC[C@@H]1CCO[C@](C)(c1ccccc1)c1ccc(Cl)cc1 | 91.5% | 30.4% | 71.8% | 88.7% | 38.7% | 81.8% | 63.2% | 76.2% | 23.4% | 15.6% |
| C[C@@H]1CN(c2nc3c(cc2F)c(=O)c(C(=O)O)cn3C(C)(C)C)C[C@H](C)N1 | 114% | 90.8% | 91.3% | 88.4% | -17.3% (active) | 114% | 96.5% | 107% | 91.2% | 98.8% |
| COc1cc(/C=N/OC(=O)Nc2ccccc2)cc(OC)c1OC | 115% | 107% | 97.9% | 92.6% | 121% | 107% | 129% | 100% | 105% | 107% |
| O=Cc1ncc(-c2ccc(C(F)(F)F)cc2)c(NC2CCCCCC2)n1 | -92.9% [100 µM] (active) | -50.2% [100 µM] (active) | -92% [100 µM] (active) | -87.8% [100 µM] (active) | -80.2% [100 µM] (active) | -83.9% [100 µM] (active) | -86.3% [100 µM] (active) | -96.8% [100 µM] (active) | -92% [100 µM] (active) | -91.6% [100 µM] (active) |
| NS(=O)(=O)c1ccc(-n2ncc3c(N/N=C/c4ccccc4)ncnc32)cc1 | 73.1% | 83.1% | 85.6% | 101% | -18.8% (active) | 76.9% | 29.8% | 76.2% | 62.4% | 116% |

| Structure (SMILES) | growth [1] | growth [2] | growth [3] | growth [4] | growth [5] | growth [6] | growth [7] | growth [8] | growth [9] | growth [10] |
| --- | --- | --- | --- | --- | --- | --- | --- | --- | --- | --- |
| Cc1cc(C(=O)Nc2ccc3cc(CN4CCOCC4)ccc3n2)c(C)n1-c1ccccc1 | 70.2% | 27% | 11.4% | 70.9% | 96.3% | 77% | 11.7% | 59.1% | -12.7% (active) | 13.5% |
| COc1cnc2c(c1)C(=O)c1c-2n(CCCN2CCOCC2)c(=O)c2cc(F)ccc12 | 3.8% (active) | 12.4% | -31.8% (active) | 40.6% | -30.1% (active) | 3.55% (active) | -21.1% (active) | -61.4% (active) | -10.6% (active) | 0.95% (active) |
| CCCCCCCC[Si](OCC)(OCC)OCC | 105% | 99.2% | 91.6% | 104% | 104% | 104% | 111% | 98.8% | 114% | 98.7% |
| NC(=O)c1cc(Br)cc(Br)c1NS(=O)(=O)c1ccccc1 | 110% | 122% | 94.1% | 88.1% | 104% | 108% | 98.2% | 98.6% | 131% | 101% |
| COc1cnc2c(c1)C(=O)c1c-2n(CCCNC(C)C)c(=O)c2cc(F)ccc12 | -8.54% (active) | -6.91% (active) | -70.1% (active) | 1.51% (active) | -85.5% (active) | 4.2% (active) | -23% (active) | -73.4% (active) | -16% (active) | -81.9% (active) |
| NS(=O)(=O)c1cc2c(cc1Cl)NC=NS2(=O)=O | 111% | 120% | 103% | 113% | 121% | 109% | 104% | 103% | 104% | 96.4% |
| COc1ccccc1-n1c(-c2ccc(O)cc2C)cn2c3c(=O)[nH]c(=O)n(C)c3nc12 | 112% | 98.9% | 97.6% | 65% | 72.4% | 86.4% | 99.8% | 88.8% | 82.2% | 88.7% |
| COc1cc(/C=C/c2cc(/C=C/c3ccc(O)c(OC)c3)n(C(=O)c3ccc(Cl)cc3)n2)ccc1O | 19.9% | 2.24% (active) | 44.6% | 31.8% | 15.3% | 27% | 48% | 10.1% | 63.2% | -1.11% (active) |
| COc1ccc(-c2nc3sc4c(c3c(=O)[nH]2)CCCCCC4)cc1 | 66.6% | 17.8% | 8.18% (active) | 52.6% | 28.4% | 48.6% | 43.6% | 65.1% | 64% | 33.7% |
| CC1(C)CC2(C)CC(=O)C1C(C(=O)O)C2C(=O)O (stereo not given) | 120% | 104% | 110% | 107% | 103% | 105% | 105% | 108% | 107% | 119% |
| C[C@]12CCC(=O)C=C1CCC1C2[C@@H](O)C[C@@]2(C)C1CC[C@]2(O)C(=O)COC(=O)CCC(=O)O (stereo not given in full) | 118% | 117% | 81.7% | 94.7% | 121% | 107% | 117% | 97% | 114% | 104% |
| O=C1NC(=S)S/C1=C\c1cc(Br)ccc1O | 105% | 112% | 71.8% | 96.7% | 115% | 90.1% | 111% | 93.1% | 105% | 88.5% |
| COc1cccc(/C=N\NC(=O)c2ccncc2)c1O | 51.7% | 71.2% | 68.3% | 47.1% | 57.3% | 42.2% | 55.8% | 55.7% | 49.6% | 34.4% |
| O=C(O)c1ccc2cccnc2c1O | 22.2% | 11.1% | -7.97% (active) | 11.4% | 27.7% | 21.6% | 6.02% (active) | 10.4% | -9.12% (active) | 8.98% (active) |
| COc1cc(/C=C2\CN(S(=O)(=O)c3ccc(C)cc3)C/C(=C\c3cc(CN4CCOCC4)c(O)c(OC)c3)C2=O)cc(CN2CCOCC2)c1O | 29.1% | 10.4% | -25.7% (active) | 5.67% (active) | -87.3% (active) | 7.91% (active) | -34.1% (active) | -3.63% (active) | -28.6% (active) | -40.5% (active) |
| COc1cc(/C=C2\CN(C)CC3=C2Nc2nc(SC)[nH]c(=O)c2C3c2cc(OC)c(OC)c(OC)c2)cc(OC)c1OC (stereo not given) | 7.76% (active) | 8.74% (active) | 81.2% | 37.6% | 69.7% | 37.4% | 63.8% | 34.8% | 53.9% | 24.3% |
| CC(=O)OCC(=O)[C@@]1(O)CC[C@H]2[C@@H]3CCC4=CC(=O)CC[C@]4(C)[C@@]3(F)[C@@H](O)C[C@@]21C | 96% | 108% | 120% | 103% | 129% | 91.5% | 115% | 90.8% | 94.6% | 85.7% |
| N#Cc1c(-c2ccc(F)cc2)n2c(nc1=O)SC(=O)C2=O | 124% | 108% | 90.8% | 114% | 96.5% | 93.4% | 103% | 115% | 85.8% | 105% |
| CO[C@H]1/C=C/O[C@@]2(C)Oc3c(C)c(O)c4c(O)c(c(/C=N/N5C(C)CN(Cc6ccc(C#N)cc6)CC5C)c(O)c4c3C2=O)NC(=O)/C(C)=C\C=C\[C@H](C)[C@H](O)[C@@H](C)[C@@H](O)[C@@H](C)[C@H](OC(C)=O)[C@@H]1C (stereo not given in full) | 45.3% | 16.3% | 8.74% (active) | 90.3% | 43.7% | 35% | 0.574% (active) | 16% | 45.1% | 36.8% |
| O=CN1N=C(c2ccc(Nc3ccnc4cc(Cl)ccc34)cc2)CC1c1ccc(Cl)cc1 (stereo not given) | 10% | 9.53% (active) | 34.5% | 31.2% | 17.5% | 34.9% | -1.08% (active) | -0.113% (active) | 77.7% | 39.3% |
| CCCCc1ccc(C(N)=O)nc1 | 102% | 109% | 108% | 102% | 103% | 101% | 109% | 105% | 97.8% | 100% |
